# ADAM17 inh = inhibitors of human ADAM17 | P78536 | recombinant ADAM17, EDANS/DABCYL FRET peptide cleavage | inhibition, % at 6.95 µM | 370,000 compounds, 0.83% hits | AID 720648;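 active = inhibition above the mean of compounds lying between control limits plus 3 SD, set per campaign, cut at about 8.5% in these data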
# proKLK7 act = proKLK7 (human) activation, primary screen. P49862. purified proKLK7, EDANS-DABCYL substrate fluorescence; 100% is mature enzyme control, 0% vehicle. activation, % at 7 µM. 370,000 compounds, 0.9% hits;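 active = activation above the mean of all tested compounds plus 3 SD, computed per campaign excluding outliers beyond control limits, cut at about 13% in these data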
# Target sequence (P49862 whole entry, looked up): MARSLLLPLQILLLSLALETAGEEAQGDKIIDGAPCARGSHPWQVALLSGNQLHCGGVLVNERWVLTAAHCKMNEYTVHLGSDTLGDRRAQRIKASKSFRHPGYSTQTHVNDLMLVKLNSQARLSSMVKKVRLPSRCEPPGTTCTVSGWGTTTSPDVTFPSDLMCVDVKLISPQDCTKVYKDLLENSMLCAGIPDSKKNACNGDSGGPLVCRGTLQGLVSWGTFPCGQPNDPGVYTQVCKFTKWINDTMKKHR
# Pemphigus Ab inh = blocks pemphigus antibody binding to human desmoglein-3 | P32926 | DSG3-coupled beads, scFv-anti-DSG3-GFP binding, flow cytometry; hits give low values | binding (percent of control), % at 10 µM | 310,000 compounds, 0.48% hits;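 active = binding more than 3 SD below its plate's average and above zero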;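 also: hits lower antibody fragment binding to DSG3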
# MPTP inh = inhibitors of mitochondrial permeability transition pore; isolated mouse mitochondria, Ca2+ swelling absorbance, 30 min; inhibition, % at 10 µM; 360,000 compounds, 1.4% hits;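 active = inhibition of 50% or more, scaled per plate between neutral and stimulator controls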
# rCAG binder = molecules binding r(CAG) RNA repeats. r(CAG) RNA repeat, TO-PRO-1 dye displacement fluorescence. inhibition, % at 3 µM. 370,000 compounds, 1.3% hits;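 active = inhibition above the plate cutoff, the mean of all test compounds on that plate plus 3 SD, cut at about 35% in these data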;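 also: higher means more dye released from RNA so lower well fluorescence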
# ADAM10 inh = inhibitors of human ADAM10; recombinant ADAM10, EDANS/DABCYL FRET peptide cleavage, 3 h; inhibition, % at 7 µM; 370,000 compounds, 0.62% hits; AID 720582;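 active = inhibition above a per-campaign cutoff equal to the mean of compounds falling between control-based bounds plus 3 SD, cut at about 20% in these data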
# ADAM10 ctr = inhibits human ADAM10 in ADAM17 exosite counter-screen; shares compounds with ADAM17 inh; AID 743256; inhibition, % at 6.95 µM; recombinant ADAM10, EDANS/DABCYL FRET peptide cleavage, 3 h; 2,900 compounds, 47% hits;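 active = mean inhibition over the triplicate runs exceeds the activity threshold set in the earlier primary screen, cut at about 20% in these data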
# ADAM17 confirm = confirmation of inhibitors of human ADAM17; shares compounds with ADAM17 inh; recombinant ADAM17, EDANS/DABCYL QFRET peptide cleavage; inhibition, % at 6.95 µM; 2,900 compounds, 65% hits;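 active = mean inhibition across replicates above the hit cutoff set in the primary screen, cut at about 8.5% in these data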
# Numbers stand for hits; – = inactive; · = no result given. The list is not random: actives were taken first. Their share in the collection is about 4.7%.
SMILES,ADAM17 inh,proKLK7 act,Pemphigus Ab inh,MPTP inh,rCAG binder,ADAM10 inh,ADAM10 ctr,ADAM17 confirm
O=C(CN1C(=O)S/C(=C/c2cccs2)C1=O)N1CCCC1,–,–,–,–,–,–,·,·
O=C(c1c(Cl)nc2sccn12)N1CCN(c2cccc(Cl)c2)CC1,9.1,–,–,–,–,–,–,–
Nc1ccc2nc(CCCCCCCCc3nc4ccc(N)cc4[nH]3)[nH]c2c1,13,–,–,–,–,–,–,–
Cc1ccc(C(=O)N(C)[C@H]2C[C@H]3c4[nH]c5c(-c6ccccc6)cccc5c4CCN3C(=O)[C@H]2[C@H](C)O)cc1,–,–,·,·,–,–,·,·
Cc1ccc(C(=O)N2CCC[C@@H]2C(=O)N2CCC[C@H]2C(=O)NCc2ccccc2)cc1C,–,–,·,·,–,–,·,·
Cc1ccc(S(=O)(=O)N2C[C@H]3C(=O)C[C@@H](c4ccccc4)N(S(=O)(=O)c4ccccc4C)[C@H]3C[C@H]2c2ccccc2)cc1,11,–,·,–,–,–,22,9.9
COc1ccc2c(c1)[nH]c1c(=O)n(CCCN3CCOCC3)cnc12,–,–,–,–,–,–,·,·
CCc1ccc(/C=C2/Sc3ccccc3N(CC(=O)NCC3CCCO3)C2=O)cc1 (stereo not given),8.8,–,·,–,–,–,–,–
Cc1cc(C)cc(NC(=S)NCc2cccs2)c1,–,–,–,–,–,–,·,·
C=CCC[C@@H](Cc1ccc(F)cc1)C(=O)OC[C@H](Cc1c[nH]c2ccccc12)NC(=O)[C@@H](CC=C)CC(=O)N[C@@H](CO)Cc1ccccc1,–,–,–,–,–,–,·,·
CSc1ccc(OC2(C)CCN(Cc3ccc(-c4ccccn4)cc3)C2)cc1 (stereo not given),–,–,·,–,–,–,·,·
CCN1C(=O)[C@@H]2[C@@H](c3ccc(-c4cccc(Cl)c4)c(OC)c3)N3CCCC[C@@]3(C(=O)OC)[C@@H]2C1=O,9.9,–,–,–,–,–,20,16
COCCNC(=S)Nc1ccc2nc(N3CCCC3)cc(C)c2c1,–,–,–,–,–,–,·,·
O=C(CCC(=O)Nc1ccccc1)NCCO,11,–,–,–,–,–,–,–
CC(C)(C)c1ccc(OCc2nc(-c3ccccn3)no2)c(Br)c1,8.7,–,–,–,–,–,–,18
O=C(CCC(=O)OCC(=O)c1ccccc1)Nc1cccc2cccnc12,8.7,–,8.4,–,–,–,–,–
CC(OC(=O)c1ccccn1)C(=O)Nc1ccc2c(c1)OCCO2 (stereo not given),–,–,–,–,–,–,·,·
CCS(=O)(=O)N1CCN(Cc2ccccc2OC)CC1,10,–,–,–,–,–,–,–
CCN(CC)S(=O)(=O)c1ccc2c(c1)nc(CCC(=O)Nc1ccc3c(c1)OCO3)n2CC,8.9,–,–,–,–,–,–,–
C[C@H]1CN(c2ccc(Br)cc2)C(=O)[C@@H]1CC(=O)Nc1ccccc1,11,–,–,–,–,–,–,–
COc1ccccc1NS(=O)(=O)c1cc(NC(=O)c2cccs2)ccc1N1CCCC1,10.2,–,–,–,–,–,–,–
Cc1cccc(C)c1NC(=O)C1=C(O)c2ccccc2N(C)S1(=O)=O,–,–,·,–,–,–,·,·
CNC(=S)Nc1ccc(Cc2ccncc2)cc1,–,–,–,–,–,–,·,·
CCc1cc2c(=O)c(-c3nc4ccccc4n3C)c(COCC(=O)O)oc2cc1OC(=O)C(C)(C)C,–,–,–,–,–,–,·,·
Cc1ccc(S(=O)(=O)N2CCC(C(=O)OCC(=O)N(Cc3ccccc3)C(C)(C)C)CC2)cc1C,–,–,–,–,–,–,·,·
CC1CCCN(c2nc(NCc3ccco3)nc(N)c2[N+](=O)[O-])C1 (stereo not given),9.7,–,–,–,–,–,–,–
